Values joined by “and” are separate entries in the source; they are usually repeats but may differ in a detail not shown here. Equal entries are not always repeated. Among all 5,500 compounds or so, about 2,000 (36%) were called active. Not shown: some 18% with an inconclusive outcome. No stated cut-off is given here; in the data, active means normalized growth mostly below about 0.91 (no sharp cut-off); inconclusive means no clear call, values can overlap the other calls; inactive means mostly above about 0.92. The list shows a part of the results. More than one record can exist for a structure, and the calls need not agree.
Assay: chemical genetic growth profiling, strain panel (AID 1159580);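 further: tested at 20 µM; growth read once vehicle control cultures reached saturation at 30 °C; 1 = growth at the plate median or of vehicle wells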
Conditions: growth OD

## CCN(CC)C(=S)SSC(=S)N(CC)CC
S. cerevisiae deletion strains, locus YJR075W, strain HOC1, stronger effect = lower value
  normalized growth: 0.0635 (active) and 0.949 (inactive)
S. cerevisiae deletion strains, locus YKL009W, strain mrt4, stronger effect = lower value
  normalized growth: 0.606 (active)
S. cerevisiae deletion strains, locus YKL068W, stronger effect = lower value
  normalized growth: 0.0556 (active)
S. cerevisiae deletion strains, locus YKL085W, strain MDH1 (second series), stronger effect = lower value
  normalized growth: 0.0512 (active)
S. cerevisiae deletion strains, locus YKL085W, strain MDH1, stronger effect = lower value
  normalized growth: 0.0512 (active)
S. cerevisiae deletion strains, locus YKL160W, strain elf1, stronger effect = lower value
  normalized growth: 0.0678 (active)
S. cerevisiae deletion strains, locus YKL190W, strain CNB1, stronger effect = lower value
  normalized growth: 0.0509 (active)
S. cerevisiae deletion strains, locus YKR001C, strain vps1, stronger effect = lower value
  normalized growth: 0.0705 (active)
S. cerevisiae deletion strains, locus YKR026C, strain gcn3, stronger effect = lower value
  normalized growth: 0.0628 (active)
S. cerevisiae deletion strains, locus YKR091W, strain srl3, stronger effect = lower value
  normalized growth: 0.0583 (active)
S. cerevisiae deletion strains, locus YLL001W, strain dnm1, stronger effect = lower value
  normalized growth: 0.0613 (active)
S. cerevisiae deletion strains, locus YLL026W, stronger effect = lower value
  normalized growth: 0.0601 (active)
S. cerevisiae deletion strains, locus YLL041C, strain sdh2, stronger effect = lower value
  normalized growth: 0.0577 (active)
S. cerevisiae deletion strains, locus YLR027C, strain aat2, stronger effect = lower value
  normalized growth: 0.0572 (active)
S. cerevisiae deletion strains, locus YLR039C, strain RIC1, stronger effect = lower value
  normalized growth: 0.0861 (active)
S. cerevisiae deletion strains, locus YLR058C, strain SHM2, stronger effect = lower value
  normalized growth: 0.0583 (active)
S. cerevisiae deletion strains, locus YLR102C, strain apc9, stronger effect = lower value
  normalized growth: 0.0612 (active)
S. cerevisiae deletion strains, locus YLR113W, strain HOG1, stronger effect = lower value
  normalized growth: 0.133 (active)
S. cerevisiae deletion strains, locus YLR221C, strain rsa3, stronger effect = lower value
  normalized growth: 0.0619 (active)
S. cerevisiae deletion strains, locus YLR258W, strain gsy2, stronger effect = lower value
  normalized growth: 0.0609 (active)
S. cerevisiae deletion strains, locus YLR262C, strain YPT6 (second series), stronger effect = lower value
  normalized growth: 0.0822 (active)
S. cerevisiae deletion strains, locus YLR262C, strain YPT6, stronger effect = lower value
  normalized growth: 0.109 (active)
S. cerevisiae deletion strains, locus YLR268W, strain sec22, stronger effect = lower value
  normalized growth: 0.061 (active)
S. cerevisiae deletion strains, locus YLR320W, strain mms22, stronger effect = lower value
  normalized growth: 0.087 (active)
S. cerevisiae deletion strains, locus YLR330W, strain CHS5, stronger effect = lower value
  normalized growth: 0.0617 (active)
S. cerevisiae deletion strains, locus YLR342W, strain FKS1 (second series), stronger effect = lower value
  normalized growth: 0.0677 (active)
S. cerevisiae deletion strains, locus YLR342W, strain FKS1, stronger effect = lower value
  normalized growth: 0.0645 (active)
S. cerevisiae deletion strains, locus YLR357W, strain rsc2, stronger effect = lower value
  normalized growth: 0.119 (active)
S. cerevisiae deletion strains, locus YLR370C, strain arc18, stronger effect = lower value
  normalized growth: 0.0622 (active)
S. cerevisiae deletion strains, locus YLR371W, strain rom2, stronger effect = lower value
  normalized growth: 0.0655 (active)
S. cerevisiae deletion strains, locus YLR384C, strain iki3, stronger effect = lower value
  normalized growth: 0.0605 (active)
S. cerevisiae deletion strains, locus YLR418C, strain cdc73, stronger effect = lower value
  normalized growth: 0.0926 (active)
S. cerevisiae deletion strains, locus YML016C, strain PPZ1, stronger effect = lower value
  normalized growth: 0.052 (active)
S. cerevisiae deletion strains, locus YML032C, strain rad52, stronger effect = lower value
  normalized growth: 0.263 (active)
S. cerevisiae deletion strains, locus YML120C, strain ndi1, stronger effect = lower value
  normalized growth: 0.0591 (active)
S. cerevisiae deletion strains, locus YML124C, strain tub3, stronger effect = lower value
  normalized growth: 0.0572 (active)
S. cerevisiae deletion strains, locus YMR058W, strain fet3, stronger effect = lower value
  normalized growth: 0.0624 (active)
S. cerevisiae deletion strains, locus YMR078C, strain ctf18, stronger effect = lower value
  normalized growth: 0.073 (active)
S. cerevisiae deletion strains, locus YMR125W, strain sto1, stronger effect = lower value
  normalized growth: 0.0735 (active)
S. cerevisiae deletion strains, locus YMR129W, stronger effect = lower value
  normalized growth: 0.0588 (active)
S. cerevisiae deletion strains, locus YMR205C, strain PFK2, stronger effect = lower value
  normalized growth: 0.088 (active)
S. cerevisiae deletion strains, locus YMR223W, strain ubp8, stronger effect = lower value
  normalized growth: 0.0608 (active)
S. cerevisiae deletion strains, locus YMR231W, strain pep5, stronger effect = lower value
  normalized growth: 0.0654 (active)
S. cerevisiae deletion strains, locus YMR263W, strain SAP30, stronger effect = lower value
  normalized growth: 0.0587 (active)
S. cerevisiae deletion strains, locus YMR307W, strain GAS1, stronger effect = lower value
  normalized growth: 0.0974 (active)
S. cerevisiae deletion strains, locus YNL067W, strain RPL9B, stronger effect = lower value
  normalized growth: 0.0505 (active)
S. cerevisiae deletion strains, locus YNL071W, strain lat1, stronger effect = lower value
  normalized growth: 0.0618 (active)
S. cerevisiae deletion strains, locus YNL128W, strain TEP1, stronger effect = lower value
  normalized growth: 0.0626 (active) and 0.0798 (active)
S. cerevisiae deletion strains, locus YNL153C, strain GIM3, stronger effect = lower value
  normalized growth: 0.0777 (active)
S. cerevisiae deletion strains, locus YNL175C, strain NOP13, stronger effect = lower value
  normalized growth: 0.342 (active)
S. cerevisiae deletion strains, locus YNL183C, strain NPR1, stronger effect = lower value
  normalized growth: -0.00035 (active)
S. cerevisiae deletion strains, locus YNL197C, strain WHI3, stronger effect = lower value
  normalized growth: 0.0658 (active)
S. cerevisiae deletion strains, locus YNL209W, strain ssb2, stronger effect = lower value
  normalized growth: 0.06 (active)
S. cerevisiae deletion strains, locus YNL224C, strain SQS1, stronger effect = lower value
  normalized growth: 0.179 (active)
S. cerevisiae deletion strains, locus YNL233W, strain BNI4, stronger effect = lower value
  normalized growth: 0.0544 (active)
S. cerevisiae deletion strains, locus YNL248C, strain rpa49, stronger effect = lower value
  normalized growth: 0.0771 (active)
S. cerevisiae deletion strains, locus YNL250W, strain rad50, stronger effect = lower value
  normalized growth: 0.0637 (active)
S. cerevisiae deletion strains, locus YNL271C, strain bni1, stronger effect = lower value
  normalized growth: 0.0645 (active)
S. cerevisiae deletion strains, locus YNL298W, strain CLA4, stronger effect = lower value
  normalized growth: 0.0615 (active)
S. cerevisiae deletion strains, locus YNL307C, strain MCK1, stronger effect = lower value
  normalized growth: 0.0703 (active)
S. cerevisiae deletion strains, locus YNL322C, strain KRE1 (second series), stronger effect = lower value
  normalized growth: 0.0666 (active)
S. cerevisiae deletion strains, locus YNL322C, strain KRE1, stronger effect = lower value
  normalized growth: 0.0502 (active) and 0.997 (inactive)
S. cerevisiae deletion strains, locus YNR049C, strain mso1, stronger effect = lower value
  normalized growth: 0.0606 (active)
S. cerevisiae deletion strains, locus YNR052C, strain pop2, stronger effect = lower value
  normalized growth: 0.138 (active)
S. cerevisiae deletion strains, locus YOL006C, strain TOP1, stronger effect = lower value
  normalized growth: 0.104 (active)
S. cerevisiae deletion strains, locus YOL012C, strain htz1
  normalized growth: 0.179 (active)
S. cerevisiae deletion strains, locus YOL147C, strain pex11, stronger effect = lower value
  normalized growth: 0.946 (inactive)
S. cerevisiae deletion strains, locus YOR001W, strain rrp6, stronger effect = lower value
  normalized growth: 0.0666 (active)
S. cerevisiae deletion strains, locus YOR061W, strain CKA2, stronger effect = lower value
  normalized growth: 0.0499 (active)
S. cerevisiae deletion strains, locus YOR069W, strain VPS5, stronger effect = lower value
  normalized growth: 0.0518 (active)
S. cerevisiae deletion strains, locus YOR070C, strain gyp1, stronger effect = lower value
  normalized growth: 0.0741 (active)
S. cerevisiae deletion strains, locus YOR080W, strain dia2, stronger effect = lower value
  normalized growth: 0.0684 (active)
S. cerevisiae deletion strains, locus YOR083W, strain WHI5 (second series), stronger effect = lower value
  normalized growth: 0.0704 (active)
S. cerevisiae deletion strains, locus YOR083W, strain WHI5, stronger effect = lower value
  normalized growth: 0.0659 (active)
S. cerevisiae deletion strains, locus YOR106W, strain vam3, stronger effect = lower value
  normalized growth: 0.0652 (active)
S. cerevisiae deletion strains, locus YOR136W, strain idh2, stronger effect = lower value
  normalized growth: 0.0727 (active)
S. cerevisiae deletion strains, locus YOR144C, strain elg1, stronger effect = lower value
  normalized growth: 0.803 (active)
S. cerevisiae deletion strains, locus YOR184W, strain ser1, stronger effect = lower value
  normalized growth: 0.0638 (active)
S. cerevisiae deletion strains, locus YOR231W, strain MKK1, stronger effect = lower value
  normalized growth: 0.117 (active)
S. cerevisiae deletion strains, locus YOR265W, strain rbl2, stronger effect = lower value
  normalized growth: 0.0575 (active)
S. cerevisiae deletion strains, locus YOR270C, strain vph1, stronger effect = lower value
  normalized growth: 0.0967 (active)
S. cerevisiae deletion strains, locus YOR290C, strain snf2, stronger effect = lower value
  normalized growth: 0.627 (active)
S. cerevisiae deletion strains, locus YOR316C, strain cot1, stronger effect = lower value
  normalized growth: 0.0596 (active)
S. cerevisiae deletion strains, locus YPL051W, strain arl3, stronger effect = lower value
  normalized growth: 0.0672 (active)
S. cerevisiae deletion strains, locus YPL055C, strain LGE1, stronger effect = lower value
  normalized growth: 0.0641 (active)
S. cerevisiae deletion strains, locus YPL078C, strain atp4, stronger effect = lower value
  normalized growth: 0.0676 (active)
S. cerevisiae deletion strains, locus YPL106C, strain sse1, stronger effect = lower value
  normalized growth: 0.103 (active)
S. cerevisiae deletion strains, locus YPL240C, strain hsp82, stronger effect = lower value
  normalized growth: 0.0557 (active)
S. cerevisiae deletion strains, locus YPL241C, strain CIN2, stronger effect = lower value
  normalized growth: 0.0528 (active) and 0.999 (inactive)
S. cerevisiae deletion strains, locus YPL256C, strain CLN2, stronger effect = lower value
  normalized growth: 0.13 (active)
S. cerevisiae deletion strains, locus YPR119W, strain clb2, stronger effect = lower value
  normalized growth: 0.0619 (active)
S. cerevisiae deletion strains, locus YPR141C, strain kar3, stronger effect = lower value
  normalized growth: 0.0641 (active)
S. cerevisiae deletion strains, locus YPR163C, strain tif3, stronger effect = lower value
  normalized growth: 0.0693 (active)
S. cerevisiae deletion strains, locus YPR167C, strain met16, stronger effect = lower value
  normalized growth: 0.0622 (active)
S. cerevisiae deletion strains, strain wtn01, stronger effect = lower value
  normalized growth: 0.0586 (active)
S. cerevisiae strains, strain wild type, stronger effect = lower value
  normalized growth: 0.05 (active)
